Compound activity from PubChem BioAssay.
Shown are actives, neighbours in structure and some others; about 3.3% of the full set was active somewhere.
SARS PLpro yeast: inhibitors of SARS-CoV papain-like protease in yeast; S. cerevisiae expressing SARS-CoV PLpro, growth rescue; Potency, µM (titrated, usually from 32.9 µM), without a hit: top-dose activity, positive = growth rescue, actives largely listed as activators; 0.19% of 330,000 active; AID 485353; calls by dose curve; also: 0% is about no effect; nearly all actives have a fitted effect of over 55% in size
RE007 growth inh: less growth of the S. pombe RE007 Vpr strain; S. pombe RE007 Vpr strain, BacTiter-Glo ATP luminescence, 24 h; Potency, µM (titrated, usually from 92.2 µM), for the others: top-dose activity change, negative = less growth, hits mostly inhibitors; 0.21% of 360,000 active; active = well fitted falling curve with a large enough effect; inconclusive = small, poorly fitted or top-dose-only effect; inactive = no such curve, though single readings can be large or run the other way; also: % is scaled to controls: 0 for no effect and ±100 for the full control effect; nearly all actives have a fitted effect of over 50% in size
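Fission yeast RE007 carrying one integrated HIV-1 vpr copy, seeded at OD 0.01 in PMG+AL medium with 23 nL pinned compound. Grown 24 h at 30 degrees; viability read by BacTiter-Glo luminescence after 5 min.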
LmPK inh: LmPK (Leishmania mexicana) enzyme inhibition | Potency, µM (series often up to 57.5 µM), for the others: at the highest dose activity change, negative = inhibition, usual class: inhibitors | 0.37% of 290,000 active | purified LmPK, Kinase-Glo ATP luminescence, 1 h | Q27686; also: % is scaled to controls: 0 for no effect and ±100 for the full control effect
Target sequence (Q27686 whole entry, looked up): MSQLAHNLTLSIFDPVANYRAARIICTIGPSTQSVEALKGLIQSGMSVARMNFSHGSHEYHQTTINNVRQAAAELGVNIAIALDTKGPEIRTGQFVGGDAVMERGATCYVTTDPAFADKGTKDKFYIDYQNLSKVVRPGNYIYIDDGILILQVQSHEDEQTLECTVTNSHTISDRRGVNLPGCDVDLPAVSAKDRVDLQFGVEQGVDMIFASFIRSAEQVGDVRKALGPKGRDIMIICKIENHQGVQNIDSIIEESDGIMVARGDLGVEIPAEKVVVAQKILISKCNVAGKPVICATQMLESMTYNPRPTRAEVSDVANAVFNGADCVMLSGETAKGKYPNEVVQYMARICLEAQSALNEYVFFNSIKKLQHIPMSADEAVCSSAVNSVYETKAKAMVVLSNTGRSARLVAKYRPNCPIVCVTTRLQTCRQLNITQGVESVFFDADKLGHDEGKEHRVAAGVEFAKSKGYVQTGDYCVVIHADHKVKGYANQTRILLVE
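qHTS format; LmPK 0.1 nM; substrates PEP 0.5 mM and ADP 0.1 mM. One-hour room-temperature incubation, then coupled luciferase luminescence; 0.5 nM enzyme wells mark activation.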
TbPYK inhibitor: T. brucei pyruvate kinase inhibition; Q57TT1; Potency, µM (top dose mostly 76.8 µM), for the others: at the top dose activity, negative = inhibition, hits mostly inhibitors; 0.12% of 410,000 active; TbPYK enzyme, Kinase-Glo Plus ATP luminescence, 45 min; also: % is scaled to controls: 0 for no effect and ±100 for the full control effect; nearly all actives have a fitted effect of over 50% in size
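ADP (130 uM final) triggers the TbPYK reaction after compound addition; incubation is 45 min at room temperature. Kinase-Glo Plus is then added and luminescence imaged. Normalized data are fitted to concentration-effect curves.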
Sm TGR block: S. mansoni TGR enzyme inhibition | 3% of 360,000 active | Q962Y6 | purified TGR, DTNB reduction, TNB absorbance 405 nm | Potency, µM (top dose mostly 114 µM), for inactives: at the top dose activity change, negative = inhibition, usual class: inhibitors | AID 485364; also: % is scaled to controls: 0 for no effect and ±100 for the full control effect; nearly all actives have a fitted effect of over 60% in size
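First, TGR (20 nM dispensed) and NADPH were mixed with compound. Second, a 15 min room-temperature incubation followed. Third, further NADPH and then DTNB were added to start the reaction. Finally, TNB absorbance was monitored kinetically.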
NS1 inh: inhibitors of influenza NS1 protein function; Potency, µM (doses to about 46.1 µM), without a hit: top-dose activity, positive = more growth; 0.4% of 270,000 active; calls by dose curve; also: actives are rising curves; nearly all actives have a fitted effect of over 50% in size
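A cell-based growth assay was used: compounds that relieve NS1-induced slow growth of budding yeast raise OD600. Assay medium was yeast nitrogen base with ammonium sulphate and -URA supplement, pH 6.0, with 2% galactose.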
Numbers without * were called inactive; ? = inconclusive; . = not tested or not shown; [ ] = dose if it differs, or a comment. Unless noted, calls follow the shape of the dose curve; as a rule, active = well fitted curve in the direction sought with a large enough effect; inconclusive = small, poorly fitted or top-dose-only effect, or another doubt; inactive = no such curve, though single readings can be large; an effect the other way counts as inactive or inconclusive. Potency is read from the fitted curve at half-maximal effect.

SMILES	SARS PLpro yeast	RE007 growth inh	LmPK inh	TbPYK inhibitor	Sm TGR block	NS1 inh
CN(C)c1ccc(NC(=O)Cn2c(SCc3ccc(F)cc3)nc3cccnc32)cc1	.	.	.	2%	-1%	.
C=CCn1c(SCC(=O)Nc2sccc2C(N)=O)nc2sc(C)c(C)c2c1=O	-3%	-4%	0%	0%	40µM*	-19%
Cc1nc2n(n1)C(c1ccccc1)C1=C(CC(c3ccco3)CC1=O)N2 (stereo not drawn)	5%	-3%	-2%	1%	56µM*	6%
C/C(=C(/CCO)SS/C(CCO)=C(\C)N(C=O)Cc1cnc(C)nc1N)N(C=O)Cc1cnc(C)nc1N	.	.	.	-1%	.	.
COc1ccccc1N=c1oc2cc(O)ccc2cc1C(N)=O	-33%	8.9µM*	-16%	-3%	0%	-65%
CCOC(=O)c1c(C)oc2c1c(C(c1cccnc1)N1CCOCC1)c(O)c1ccccc12 (stereo not drawn)	-36%	9%	3%	2%	1.3µM*	-6%
COc1ccccc1NC(=O)COC(=O)c1ccc(S(=O)(=O)NCc2ccco2)cc1	-6%	-27%	1%	-1%	?	4%
COc1ccc(C(=O)NNC(=S)NC(=O)/C=C/c2cccs2)cc1	-1%	-12%	25µM*	-10%	9%	0%
Fc1ccc(-n2c(-c3ccco3)n[nH]c2=S)cc1	0%	12%	?	8.9µM*	12%	8%
COc1ccc(OC)c(-n2c(-c3cccc(O)c3)n[nH]c2=S)c1	-2%	1%	2µM*	14µM*	1%	-8%
COc1ccc(N2C(=O)NC(=O)/C(=C/c3cccc(OC(=O)c4cccs4)c3)C2=O)cc1Cl	25%	-17%	1%	1%	14µM*	?
O=C(N/C(=C\c1ccco1)C(=O)N1CCCC1CO)c1ccccc1 (stereo not drawn)	0%	-5%	0%	8%	35µM*	6%
CCCCN(C(=O)NC(=O)C1=C(N2CCOCC2)/C(=C/c2ccccc2)CC1)S(C)(=O)=O	-10%	-28%	14%	-4%	3%[11.4 µM]	-36%
CCOC(=O)N1CCN(C(=O)CSCC(=O)N=c2sc3ccccc3n2C)CC1	.	-9%	-3%	-18%	16µM*	-1%
COc1ccc(C2C=C(c3ccc(Cl)cc3)Nc3nc(NC(C)=O)nn32)cc1 (stereo not drawn)	3%	.	1%	.	?	10%
COC(=O)C1=C(O)/C(=C/c2ccc(OCC(=O)Nc3ccc(OC)cc3)cc2)N=C1C	.	5%	.	-4%	.	.
O=C(N/N=C/c1sc(N2CCOCC2)nc1-c1ccccc1)c1ccccc1O	28%	6%	-2%	-6%	-10%	?
O=C(N/N=C/c1ccccn1)c1ccc(N/N=C/c2ccccn2)cc1	-1%	9%	-5%	-8%	-3%	.
CCCCN(C)S(=O)(=O)c1cc(-c2cc(C)no2)ccc1C	.	.	.	1%[15.4 µM]	-5%	.
COc1ccc(OC)c(NC(=O)Nc2cccc(OCc3cc(=O)n4cc(C)ccc4n3)c2)c1	.	.	.	-8%	?	.
COc1ccccc1OCC(O)Cn1c(Br)nc2c1c(=O)[nH]c(=O)n2C (stereo not drawn)	3%	12%	7%	1%	3%	3%
COC(=O)c1scc(-c2ccc(C)cc2)c1S(=O)(=O)N1CCN(c2ccccc2F)CC1	.	.	.	1%	-3%	.
CC(=O)c1c(COC(=O)c2ccc(C)cc2)nc2ccccc2[n+]1[O-]	0%	6%	8%	-4%	-25%	-5%
C=CCOC(=O)C1=C(C)N=c2s/c(=C3\C(=O)N(CC(=O)O)c4ccccc43)c(=O)n2C1c1ccc(OC)cc1 (stereo not drawn)	1%	-1%	-25%	?	18µM*	20%
Cc1nn(C)c(C)c1NC(=O)CCSc1nc(-c2ccco2)cc(C(F)(F)F)n1	2%	12%	2%	-4%	?	-2%
COc1ccc2c(c1)CC/C(=C\Nc1ccc3c(c1)OCO3)C2=O	-27%	0%	-1%	-18%	6.3µM*	-70%
